Screening data (PubChem BioAssay)
Tgondii IFNg = T. gondii growth inhibition under IFN-gamma. activity change, negative = inhibition, % (concentration not given with the values). hit rate 3.8% among 69,000. Toxoplasma gondii growth in IFN-gamma-treated host cells; stronger effect = lower value; in the data active means activity change below about -70%, passing the limit was not always enough;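 further: host cells are HeLa cells infected with Toxoplasma gondii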
Numbers without * were called inactive; i = inactive; ! = a repeat was not active. The sample as a whole holds a higher share of hits than the screen did.

SMILES	Tgondii IFNg
CCCCOc1ccc(S(=O)(=O)N(Cc2ccccc2)Cc2ccccc2)cc1	-27
CC(C)c1nc(CCNC(=O)c2cn(-c3ccccc3)nn2)cs1	20
Cc1cccc(C(=O)N2CCc3c([nH]c4ccccc34)C2c2cccnc2)c1 (centres undefined)	-109*
COc1ccc(-c2c(C)nc3ccc(Cl)cc3c2-c2ccccc2)cc1OC	-95*
CCOc1ccccc1NC(=O)CN1CCC2(CC1)N=C(c1cccc(Cl)c1)C(=O)N2	-21
Cc1cc(C)cc(NC(=S)Nc2ccc(Oc3ccc(OC(F)(F)F)cc3)cc2)c1	-106*
Cc1ccc(CN2CCn3cc(CN(C)Cc4ccco4)nc3C2)o1	-2
Cc1ccc2c(c1C)-n1cccc1C1(CCN(S(=O)(=O)c3ccccc3)CC1)N2	12
CCOc1ccccc1C(=O)NCCc1sc(-c2ccc(F)cc2)nc1C	-63
Cc1nc(C2CC2)ncc1C(=O)N(C)Cc1ccc2nonc2c1	-41
CC(C)N(C)Cc1cnc2n1CCN(S(=O)(=O)c1ccccc1)C2	-6
O=C(c1ccccc1)c1c(Cl)cc(C(F)(F)F)cc1Cl	-3
COCC1CN(C(=O)Cc2cccs2)Cc2nnn(C)c21 (centres undefined)	-43
CC1=C(C(=O)NCCN2CCC(Cc3ccccc3)CC2)C2(CCCCC2)OC1=O	-84*
CCOCCCNC(=O)c1nc(-c2cccc(F)c2)n2c1CCCCC2	100
COCC#Cc1ccc2c(c1)O[C@@H](CN(C)C(=O)C1CCOCC1)[C@@H](C)CN([C@H](C)CO)S2(=O)=O	72
O=C1NCCN(Cc2ccccc2)C12CCN(S(=O)(=O)c1ccc(F)cc1)CC2	-10
CN1CCN(c2ncnc3ccc(-c4cccc(-c5ccn[nH]5)c4)cc23)CC1	-79*
CC1(NC(=O)CC2CCN(Cc3cccc(C(F)(F)F)c3)CC2)CCC1	2
COCC12CCCOC1CCN(c1cc(OC)ncn1)C2 (centres undefined)	21
COc1ccc(-c2nc(C)c(CCNC(=O)c3cccc4ccccc34)s2)cc1OC	143
Cc1cnn(Cc2nc(-c3ccc(NC(=O)c4cccs4)cc3)oc2C)c1	-76*
Cc1cc(C(=O)Nc2ccc3c(c2)C(=O)N(C)[C@H]2CC[C@H](CC(=O)NCc4ccc(-c5ccccc5)cc4)O[C@@H]2CO3)no1	-35
CSc1ncc(CN2CCCN(c3ccccc3C)CC2)cn1	10
Cc1noc(C[C@@H]2C[C@@H]3CN(S(C)(=O)=O)C[C@@H]3O2)n1	-40
SMILES	Tgondii IFNg
CC[C@@H](C(=O)O)[C@@H]1O[C@@H]([C@@H](C)[C@H](O)[C@H](C)C(=O)[C@H](CC)[C@H]2O[C@]3(C=C[C@@H](O)[C@]4(CC[C@@](C)(C5CC[C@](O)(CC)[C@H](C)O5)O4)O3)[C@H](C)C[C@@H]2C)[C@@H](C)C[C@H]1C (some centres undefined)	-81*
COc1ccc(CN2COc3ccc(Cl)cc3C2)cc1	-89*
CN(C)CCCNC(=O)c1ccc2ccc(N3CCN(Cc4cccnc4)CC3)n2c1	-87*
COc1ccc2c(c1)C=C(CN1CCC(O)(c3ccc(C)cc3)CC1)CO2	116
CCc1cc(-c2cccc(NC(C)=O)c2)nc(N2CCOCC2)n1	-26
CN1CCC2(CC1)CC(COCC1CC1)N(c1ncccn1)C2 (centres undefined)	-28
CS(=O)(=O)NC1CC2(CCN(C(=O)c3cncnc3)C2)C1 (centres undefined)	6
COc1ccc(CN(C)C[C@H]2OCCCC[C@@H](C)Oc3ccc(NC(=O)C4CCCCC4)cc3C(=O)N([C@H](C)CO)C[C@H]2C)cc1	39
Cc1nc(CCNC(=O)[C@H]2CCCN2C(=O)c2ccccc2Cl)cs1	-39
CN(C)c1nc(N2CCCC2)nc2c1CCN(C(=O)c1ccco1)CC2	6
COc1ccc(-c2nc3c(s2)CN(S(=O)(=O)Cc2ccccc2)CC3)cc1OC	-35
CO[C@@H]1CN(C)C(=O)c2cc(NC(C)=O)ccc2OC[C@H](C)N(Cc2ccncc2)C[C@H]1C	-66
Cc1cc(C)n(Cc2nc(-c3ccc(NC(=O)/C=C/c4ccccc4)cc3)oc2C)n1	-43
CC(=O)c1c(C)nn(CC(=O)NCc2nc3c(C)cccc3[nH]2)c1C	2
COc1ccc(C(=O)N2CC=C[C@H]2C(=O)NCCc2ccccc2)cc1	82
O=C(N1CCCC1)N1CCC2(CC(=O)N(c3cccc(F)c3)C2)C1 (centres undefined)	3
Cc1ccc(-c2nnc(C3CCCN3C(=O)Cn3cc(C(C)C)nn3)o2)s1 (centres undefined)	15
O=c1c2ccccc2sc2ccc(NS(=O)(=O)c3ccc4c(c3)OCCO4)cc12	28
O=C(/C=C/c1ccccc1)NC(NC(=S)Nc1cccc2cccnc12)C(Cl)(Cl)Cl (centres undefined)	-36
CCc1ccc(S(=O)(=O)c2cnc(N3CCC(C(N)=O)(N4CCCCC4)CC3)nc2N)cc1	-78*
Cc1cc(C)c(N(Cc2ccccc2)S(=O)(=O)c2ccc(OCCNC(=O)c3cc4ccccc4o3)cc2)c(C(=O)NO)c1	-72*!
Cc1oc(-c2cccc(Cl)c2)nc1Cn1nnc(C(=O)Nc2ccccc2F)c1C	-11
CCn1nc(C(C)C)cc1C(=O)N1CCO[C@@H]2CCCC[C@H]21	6
O=C(c1ccco1)N1CCC2(CC1)Nc1ccc(Cl)cc1-n1cccc12	67
O=c1cc(Nc2ccc(OC(F)(F)F)cc2)c2ccccc2o1	-102*
SMILES	Tgondii IFNg
c1ccc(-c2ccc3c(n2)CCc2ccccc2-3)cc1	225
C=CCn1c(-c2c(-c3ccccc3)ncn2CCc2cnc[nH]2)nc2ccccc21	-3
CCCCCCCCCCOC1CCS(=O)(=O)C1 (centres undefined)	-84*
Cc1ccc(-c2noc(-c3c(O)c4ccc(F)cc4[nH]c3=O)n2)c(C)c1	-37
CCCOc1c(Cl)cc(C(=O)O)cc1Cl	1
CCS(=O)(=O)N1CCCC2(CCCN2Cc2ccc(-c3ccccc3)cc2)C1 (centres undefined)	24
CN1CC2(CCN(C(=O)c3ccno3)CC2)OCC1=O	1
Cn1c(SCC(=O)c2ccc3c(c2)OCCO3)nnc1-c1ccc2ccccc2c1	-95*
Cc1cc(CNC(=O)c2ccc(OC3CCN(S(C)(=O)=O)CC3)c(Cl)c2)nn1C	7
Cc1ccc(NC(=O)C(=O)NCCc2sc(-c3ccc(F)cc3)nc2C)cc1F	34
CCOC(=O)N1CCC2(CC1)OC(=O)C(C)=C2C(=O)NCc1ccccc1C	121
CC(C)c1ccc(S(=O)(=O)c2cnc(N3CCC(C(N)=O)(N4CCCCC4)CC3)nc2N)cc1	27
O=c1[nH]c2ccccc2cc1-c1nccn1Cc1ccccc1Cn1cccn1	2
CCOc1ccccc1-c1nc(Cc2nc(-c3ccc(OC)cc3)oc2C)no1	-93*
CN1C(=O)c2cc(NC(=O)Nc3cccc(C#N)c3)ccc2OC[C@H]2O[C@@H](CC(=O)NCc3ccc(Cl)cc3)CC[C@@H]21	-5
CN1CCN(c2cc(-c3cccnc3)nc3ccccc23)CC1	-16
OC(CCCN1CCCCC1)(c1ccccc1)c1ccccc1	0
O=C(NCC1CCN(Cc2cccnc2)C1)Nc1ccccc1Cl (centres undefined)	6
